We go through 14 targets from the supplement of paper PMC12067093, “Discovery and optimisation of a covalent ligand for TRIM25 and its application to targeted protein ubiquitination” (Chemical Science, 2025).

Compound in the experiment: Cc1cc(ccc1-c1ccccc1)C(=O)N1CCCN(CC1)C(=O)CCl [compound 10]
Nature of the experiment: probe-labelled cysteine peptide fold change vs DMSO (competition) (log2 fold change); higher = less target engagement (more negative = stronger competition). The conditions noted are these: THP-1, incubation time: 4 h.

Of roughly 21,000 targets only a part is listed; those with the largest changes were picked by preference.
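Further: competitive profiling in live THP-1 cells: cysteine peptides tagged with an iodoacetamide desthiobiotin (IA-DTB) probe, intensity after compound treatment relative to DMSO-treated cells.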

Sequence of UniProt Q08211 (Q08211 whole entry, looked up): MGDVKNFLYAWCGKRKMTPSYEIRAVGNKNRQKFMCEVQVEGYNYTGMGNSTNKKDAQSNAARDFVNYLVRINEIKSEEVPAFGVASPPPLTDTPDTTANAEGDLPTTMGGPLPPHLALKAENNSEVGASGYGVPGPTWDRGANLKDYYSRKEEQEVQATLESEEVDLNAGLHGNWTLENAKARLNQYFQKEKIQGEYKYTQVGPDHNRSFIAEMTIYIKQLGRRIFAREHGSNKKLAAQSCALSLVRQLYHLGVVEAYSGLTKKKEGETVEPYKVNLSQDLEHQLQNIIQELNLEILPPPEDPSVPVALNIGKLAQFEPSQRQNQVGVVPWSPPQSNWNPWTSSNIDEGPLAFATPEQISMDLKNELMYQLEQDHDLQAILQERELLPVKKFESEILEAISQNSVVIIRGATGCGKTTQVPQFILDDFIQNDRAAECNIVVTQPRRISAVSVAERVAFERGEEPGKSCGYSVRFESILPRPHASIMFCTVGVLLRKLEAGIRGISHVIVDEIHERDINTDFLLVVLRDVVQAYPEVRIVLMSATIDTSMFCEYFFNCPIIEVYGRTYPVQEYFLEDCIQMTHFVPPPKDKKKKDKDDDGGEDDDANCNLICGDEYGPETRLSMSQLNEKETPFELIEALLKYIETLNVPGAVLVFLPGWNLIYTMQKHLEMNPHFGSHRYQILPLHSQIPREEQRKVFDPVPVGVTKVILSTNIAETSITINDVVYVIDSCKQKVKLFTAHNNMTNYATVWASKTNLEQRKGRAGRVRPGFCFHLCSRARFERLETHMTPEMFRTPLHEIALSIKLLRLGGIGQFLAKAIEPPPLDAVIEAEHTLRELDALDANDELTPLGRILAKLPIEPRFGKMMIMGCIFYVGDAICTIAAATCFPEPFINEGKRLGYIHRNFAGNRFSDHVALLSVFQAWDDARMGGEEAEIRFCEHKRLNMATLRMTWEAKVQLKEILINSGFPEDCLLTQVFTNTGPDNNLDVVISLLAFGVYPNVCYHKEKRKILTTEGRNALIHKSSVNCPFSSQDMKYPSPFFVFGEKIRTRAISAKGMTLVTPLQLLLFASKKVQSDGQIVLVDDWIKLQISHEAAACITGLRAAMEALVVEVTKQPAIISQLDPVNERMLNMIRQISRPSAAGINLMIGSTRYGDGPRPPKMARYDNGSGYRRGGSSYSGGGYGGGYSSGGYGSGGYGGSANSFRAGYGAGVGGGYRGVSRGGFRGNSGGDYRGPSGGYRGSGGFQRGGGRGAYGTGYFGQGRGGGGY
Sequence of UniProt P49747 (P49747 whole entry, looked up): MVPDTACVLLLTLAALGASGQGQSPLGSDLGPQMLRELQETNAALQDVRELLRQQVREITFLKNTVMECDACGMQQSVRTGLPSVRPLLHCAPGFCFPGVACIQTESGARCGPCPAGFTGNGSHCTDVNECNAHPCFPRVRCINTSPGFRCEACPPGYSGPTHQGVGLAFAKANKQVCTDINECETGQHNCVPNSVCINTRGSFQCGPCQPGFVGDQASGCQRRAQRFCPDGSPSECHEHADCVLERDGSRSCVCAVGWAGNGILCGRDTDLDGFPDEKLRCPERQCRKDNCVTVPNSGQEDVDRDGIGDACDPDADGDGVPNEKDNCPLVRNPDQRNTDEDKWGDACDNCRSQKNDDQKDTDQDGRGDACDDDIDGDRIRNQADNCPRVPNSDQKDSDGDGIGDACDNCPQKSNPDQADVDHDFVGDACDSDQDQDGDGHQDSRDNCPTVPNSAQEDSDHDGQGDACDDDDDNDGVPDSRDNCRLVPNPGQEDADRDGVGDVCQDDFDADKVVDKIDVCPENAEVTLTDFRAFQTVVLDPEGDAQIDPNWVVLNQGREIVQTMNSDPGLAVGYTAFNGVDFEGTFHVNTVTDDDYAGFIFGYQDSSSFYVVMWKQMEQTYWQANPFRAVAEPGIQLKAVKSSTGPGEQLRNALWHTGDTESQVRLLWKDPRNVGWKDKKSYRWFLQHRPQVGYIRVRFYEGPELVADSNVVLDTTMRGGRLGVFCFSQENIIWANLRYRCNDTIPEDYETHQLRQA
Sequence of UniProt Q9UBU2 (Q9UBU2 whole entry): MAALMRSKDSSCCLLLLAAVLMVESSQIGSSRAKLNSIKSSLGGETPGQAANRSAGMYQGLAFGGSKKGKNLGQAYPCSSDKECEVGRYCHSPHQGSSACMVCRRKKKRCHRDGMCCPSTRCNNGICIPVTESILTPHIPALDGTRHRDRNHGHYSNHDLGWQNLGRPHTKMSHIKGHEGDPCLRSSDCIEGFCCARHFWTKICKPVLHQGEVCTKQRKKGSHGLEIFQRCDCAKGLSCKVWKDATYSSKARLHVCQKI
Sequence of UniProt Q8TDD1 (Q8TDD1 whole entry, looked up): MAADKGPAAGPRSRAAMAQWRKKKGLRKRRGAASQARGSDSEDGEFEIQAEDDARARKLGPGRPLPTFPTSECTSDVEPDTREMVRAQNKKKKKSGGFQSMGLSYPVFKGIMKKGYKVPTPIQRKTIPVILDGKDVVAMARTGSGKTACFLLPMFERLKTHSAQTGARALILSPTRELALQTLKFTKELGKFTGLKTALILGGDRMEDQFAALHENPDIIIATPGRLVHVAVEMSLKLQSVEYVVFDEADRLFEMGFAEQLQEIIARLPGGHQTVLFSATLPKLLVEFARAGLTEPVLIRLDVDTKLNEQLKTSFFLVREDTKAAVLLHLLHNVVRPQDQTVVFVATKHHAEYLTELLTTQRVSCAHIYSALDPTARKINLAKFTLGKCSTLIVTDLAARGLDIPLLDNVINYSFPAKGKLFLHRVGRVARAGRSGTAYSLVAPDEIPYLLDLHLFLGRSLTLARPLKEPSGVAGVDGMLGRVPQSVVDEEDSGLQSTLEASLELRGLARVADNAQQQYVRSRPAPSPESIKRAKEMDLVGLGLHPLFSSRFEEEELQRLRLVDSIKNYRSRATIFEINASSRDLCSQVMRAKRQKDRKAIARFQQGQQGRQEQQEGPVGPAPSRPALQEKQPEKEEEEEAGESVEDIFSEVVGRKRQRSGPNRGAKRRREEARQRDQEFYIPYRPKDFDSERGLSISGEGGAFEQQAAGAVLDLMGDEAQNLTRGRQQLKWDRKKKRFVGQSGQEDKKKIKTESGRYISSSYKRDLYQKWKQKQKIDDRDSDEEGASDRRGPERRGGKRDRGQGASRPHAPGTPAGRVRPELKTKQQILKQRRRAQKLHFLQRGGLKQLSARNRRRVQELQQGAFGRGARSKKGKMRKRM
Sequence of UniProt Q14061 (Q14061 whole entry, looked up): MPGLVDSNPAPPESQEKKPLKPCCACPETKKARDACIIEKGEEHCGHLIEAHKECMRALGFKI
Sequence of UniProt O75718 (O75718 whole entry, looked up): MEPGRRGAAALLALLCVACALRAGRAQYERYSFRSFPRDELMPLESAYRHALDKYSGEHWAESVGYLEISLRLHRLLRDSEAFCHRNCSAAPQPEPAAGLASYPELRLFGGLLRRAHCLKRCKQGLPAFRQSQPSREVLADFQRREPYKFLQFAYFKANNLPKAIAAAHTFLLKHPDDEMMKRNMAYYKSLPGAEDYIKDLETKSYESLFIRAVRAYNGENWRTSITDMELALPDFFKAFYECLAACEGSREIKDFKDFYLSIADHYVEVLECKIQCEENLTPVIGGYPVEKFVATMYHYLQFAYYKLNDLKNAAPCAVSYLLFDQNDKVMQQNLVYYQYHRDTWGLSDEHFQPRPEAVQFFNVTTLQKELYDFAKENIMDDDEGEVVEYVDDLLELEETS
Sequence of UniProt Q7Z3D6 (Q7Z3D6 whole entry, looked up): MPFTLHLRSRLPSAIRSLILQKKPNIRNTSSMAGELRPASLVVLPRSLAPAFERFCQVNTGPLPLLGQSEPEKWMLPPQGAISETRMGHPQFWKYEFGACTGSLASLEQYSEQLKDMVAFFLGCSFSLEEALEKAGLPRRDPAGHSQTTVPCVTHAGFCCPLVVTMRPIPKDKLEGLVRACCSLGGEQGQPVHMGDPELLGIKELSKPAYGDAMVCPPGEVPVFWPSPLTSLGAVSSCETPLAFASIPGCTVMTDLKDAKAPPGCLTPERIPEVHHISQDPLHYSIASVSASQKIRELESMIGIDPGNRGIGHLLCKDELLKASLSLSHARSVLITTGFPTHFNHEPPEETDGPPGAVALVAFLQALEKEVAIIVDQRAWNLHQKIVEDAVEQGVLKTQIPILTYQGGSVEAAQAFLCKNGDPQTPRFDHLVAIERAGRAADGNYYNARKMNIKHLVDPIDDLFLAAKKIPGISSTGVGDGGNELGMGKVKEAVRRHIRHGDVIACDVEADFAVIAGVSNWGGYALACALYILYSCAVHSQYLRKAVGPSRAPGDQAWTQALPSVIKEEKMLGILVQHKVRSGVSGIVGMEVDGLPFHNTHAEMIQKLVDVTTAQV
Sequence of UniProt Q9P0U4 (Q9P0U4 whole entry, looked up): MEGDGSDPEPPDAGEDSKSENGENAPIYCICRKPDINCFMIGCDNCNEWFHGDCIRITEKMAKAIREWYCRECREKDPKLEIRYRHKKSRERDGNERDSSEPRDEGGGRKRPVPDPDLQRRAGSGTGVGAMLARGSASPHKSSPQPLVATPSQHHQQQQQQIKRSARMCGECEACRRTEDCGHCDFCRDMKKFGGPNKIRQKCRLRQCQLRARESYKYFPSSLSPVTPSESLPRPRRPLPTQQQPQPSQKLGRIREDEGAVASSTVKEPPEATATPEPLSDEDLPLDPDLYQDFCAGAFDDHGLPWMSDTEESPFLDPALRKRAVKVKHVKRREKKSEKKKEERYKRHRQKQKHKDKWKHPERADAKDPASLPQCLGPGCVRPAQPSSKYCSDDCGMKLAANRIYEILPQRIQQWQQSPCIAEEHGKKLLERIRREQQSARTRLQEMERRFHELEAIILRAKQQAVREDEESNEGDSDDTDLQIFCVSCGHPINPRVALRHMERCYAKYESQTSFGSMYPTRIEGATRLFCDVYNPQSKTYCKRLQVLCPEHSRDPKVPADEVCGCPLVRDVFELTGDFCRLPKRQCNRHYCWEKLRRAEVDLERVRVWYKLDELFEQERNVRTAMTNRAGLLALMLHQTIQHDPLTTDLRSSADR

“DDX59_Q5T1V6_453_LFKPPVLVFVDCK (UniProt Q5T1V6)”: the “probe-labelled cysteine peptide fold change” value was -0.33 (10 µM) and -1.68 (50 µM).

Turning to “DGLUCY_Q7Z3D6_265_APPGCLTPER (UniProt Q7Z3D6)”, the “probe-labelled cysteine peptide fold change” value was -0.239 (10 µM) and -0.427 (50 µM).

“DHX9_Q08211_777_VRPGFCFHLCSR (UniProt Q08211)”: the “probe-labelled cysteine peptide fold change” value runs as follows: (10 µM) -0.231; (50 µM) -0.0284.

On to “CRTAP_O75718_273_DFYLSIADHYVEVLECK (UniProt O75718)”, for which the “probe-labelled cysteine peptide fold change” value runs as follows: (10 µM) -0.146; (50 µM) 1.08.

Take “CTU1_Q7Z7A3_144_SCCTFCGVLR (UniProt Q7Z7A3)”: the “probe-labelled cysteine peptide fold change” value runs as follows: (10 µM) -0.353; (50 µM) -1.17.

In the case of “DDX54_Q8TDD1_389_CSTLIVTDLAAR (UniProt Q8TDD1)”, the “probe-labelled cysteine peptide fold change” value runs as follows: (10 µM) 0.1; (50 µM) 0.184.

Turning to “CRYL1_Q9Y2S2_125_VILSSSTSCLMPSK (UniProt Q9Y2S2)”, the “probe-labelled cysteine peptide fold change” value was -0.0791 (10 µM) and -0.537 (50 µM).

Regarding “DHX30_Q7L2E3_673_GEPGGILCFLPGWQEIK (UniProt Q7L2E3)”, the “probe-labelled cysteine peptide fold change” value stood at 0.357 (10 µM) and 0.169 (50 µM).

As for “COX17_Q14061_23+24_KPLKPCCACPETK (UniProt Q14061)”, the “probe-labelled cysteine peptide fold change” value is, setting by setting: (10 µM) -0.321; (50 µM) -2.25.

For the target “COMP_P49747_371_GDACDDDIDGDR (UniProt P49747)”, the “probe-labelled cysteine peptide fold change” value was -1.61 (10 µM) and -0.768 (50 µM).

In the case of “CXXC1_Q9P0U4_564_VPADEVCGCPLVR (UniProt Q9P0U4)”, the “probe-labelled cysteine peptide fold change” value is 0.111 (10 µM) and -0.109 (50 µM).

As for “DDX3X_O00571_128_WCDKSDEDDWSK (UniProt O00571)”, the “probe-labelled cysteine peptide fold change” value was -0.303 (10 µM) and -1.35 (50 µM).

Consider “DKK2_Q9UBU2_214_ICKPVLHQGEVCTK (UniProt Q9UBU2)”, for which the “probe-labelled cysteine peptide fold change” value reads like this: (10 µM) -0.0653; (50 µM) -0.0474.

“DBNL_Q9UJU6-3_256_NEQGSTCASLQESAVHPR (UniProt Q9UJU6)”: the “probe-labelled cysteine peptide fold change” value reads like this: (10 µM) -0.341; (50 µM) -0.167.
